Measurements reported in PubChem BioAssay.
The source made the active and inactive calls. How the calls were made is not given here.

molecular target: Pantothenate synthetase (Mycobacterium tuberculosis (strain ATCC 25618 / H37Rv)) (UniProt P9WIL5); assay: Recombinant Mtb pantothenate synthetase (PanC) inhibitors, coupled enzyme, confirmatory (AID 375); settings: coupled enzyme assay; at 10 µM, active compounds read high;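 further: 0% = full reaction with vehicle and 100% = no enzyme background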
Sequence (P9WIL5 whole entry, looked up): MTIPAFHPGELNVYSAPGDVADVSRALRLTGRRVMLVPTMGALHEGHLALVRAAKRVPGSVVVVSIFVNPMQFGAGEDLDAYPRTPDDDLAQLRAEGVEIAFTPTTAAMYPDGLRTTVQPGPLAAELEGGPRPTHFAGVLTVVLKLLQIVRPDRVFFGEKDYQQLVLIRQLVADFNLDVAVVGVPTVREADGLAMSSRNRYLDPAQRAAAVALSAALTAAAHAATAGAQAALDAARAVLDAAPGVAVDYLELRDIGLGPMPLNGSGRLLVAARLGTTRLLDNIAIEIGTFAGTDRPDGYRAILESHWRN

| Compound | inhibition |
| --- | --- |
| CCCCCC#CCC#CCC#CCC#CCCCC(=O)O | 0% (inactive) |
| CCOc1cc(C2C3=C(CCCC3=O)N(C)C3=C2C(=O)CCC3)cc(Cl)c1O | 0% (inactive) |
| COc1ccc(C(=O)N(CCCO)Cc2cc3c(C)ccc(C)c3[nH]c2=O)cc1OC | 0% (inactive) |
| CC(NC(=O)c1ccco1)c1ccc2c(c1)OCCO2 (configuration not stated) | 0% (inactive) |
| CCCc1cc(C(N)=O)c(NC(=O)c2ccco2)s1 | 0% (inactive) |
| CCN1CCN(C(=O)c2cn(CC)c3ccc(S(=O)(=O)N(C)C)cc3c2=O)CC1 | 0% (inactive) |
| CCCC(=O)n1nc(-c2ccc(OC)cc2)nc1N | 2% (inactive) |
| CN(C1CCCCC1)S(=O)(=O)c1ccc(S(=O)(=O)N2CCCC2)cc1 | 0% (inactive) |
| NC(=O)C1CCN(CC(=O)N2c3ccccc3CCc3ccccc32)CC1 | 0% (inactive) |
| CN(C(=O)c1ccccn1)c1nnc(-c2cccnc2)s1 | 6% (inactive) |
| O=C(NC1CC2CCC1C2)C1COc2ccccc2O1 (configuration not stated) | 0% (inactive) |
| COc1ccc(S(=O)(=O)N(C)c2ccc(C(=O)N3CCOCC3)cc2)cc1 | 0% (inactive) |
| Cc1ccc2c(c1C)NC(=O)C2(O)CC(=O)c1ccc2c(c1)OCO2 (configuration not stated) | 0% (inactive) |
| CSC1CCCCC1(O)CSc1nc2c(cc1C#N)CCCC2 (configuration not stated) | 4% (inactive) |
| CCOC(=O)CSC1=C(C#N)C(c2ccc(C)cc2)C(C(=O)OC)C(=O)N1 (configuration not stated) | 0% (inactive) |
| CCOC(=O)c1ccccc1NC(=O)Cn1cnc2c(cnn2-c2ccc(OC)cc2)c1=O | 0% (inactive) |
| COc1cccc(C2C(C(=O)c3cccs3)=C(O)C(=O)N2CCCn2ccnc2)c1OC (configuration not stated) | 0% (inactive) |
